Screening data from PubChem BioAssay.
This is a sample that favours compounds with a hit; in the whole collection about 0.5% have one here.
TRPV1 agonist: HTS Assay for Compounds that Act as Agonists of the Vanilloid Receptor 1; Transient receptor potential cation channel subfamily V member 1 (Homo sapiens), Q8NER1; TRPV1-expressing cells, Fluo-8 calcium influx, agonist mode; activation, % at 8.33 µM; 0.19% of 320,000 active; in the data active means activation above about 80%; inconclusive means between about 30% and that limit
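Fluo-8 calcium influx in TRPV1-expressing cells, kinetic read (ex 480/em 520 nm). Compound added and read 3 min for agonist activity, followed by capsaicin at EC20 final and 2 min further read for enhancement.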
TRPML1 inh: qHTS for Inhibitors of the Human Mucolipin Transient Receptor Potential 1 (TRPML1). TRPML1-inducible cells, Ca2+ dye fluorescence, FDSS; hits give low values; inhibition of EC80 agonist-evoked calcium signal. activity change, negative = inhibition, % (no concentration beside the values). 0.02% of 390,000 active; in the data active means activity change below about -50%; inconclusive means between about -30% and that limit;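 further: stimulus is agonist 54-4 at its EC80 concentration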
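Calcium fluorescence in TRPML1-DL cells induced overnight with Tet: a 110 s read after compound pin addition, then a 110 s antagonist read after challenge with 54-4 at 4 uM final (EC80).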
RGS4 inhibitor: Inhibitors of Regulator of G Protein Signaling (RGS) 4: qHTS; Transcreener GDP fluorescence polarization, RGS4-accelerated GTP hydrolysis; 0.039% of 390,000 active; AID 504845, 2011; Potency, µM (titrated, usually from 114 µM), actives largely listed as inhibitors; Regulator of G-protein signaling 4 (Homo sapiens), P49798; further: nearly all actives have a fitted effect of over 75% in size
Target sequence (P49798 whole entry, looked up): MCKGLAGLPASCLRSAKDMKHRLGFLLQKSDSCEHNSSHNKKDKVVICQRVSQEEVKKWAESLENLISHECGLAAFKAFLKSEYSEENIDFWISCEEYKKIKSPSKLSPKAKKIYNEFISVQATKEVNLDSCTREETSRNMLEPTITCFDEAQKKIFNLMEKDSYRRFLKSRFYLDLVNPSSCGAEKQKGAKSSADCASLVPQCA
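MLSMR compounds (23 nl, pin-transferred) preincubated 10 min at room temperature with a 500nM (2x) first reagent, then RGS4 at 900nM (2x) plus Transcreener GDP mix added; fluorescence polarization (620/688 nm) read before and after 90 min at 30 °C.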
TRPML1 agonist: qHTS for Agonists of the Human Mucolipin Transient Receptor Potential 1 (TRPML1). Mucolipin-1 (Homo sapiens), Q9GZU1. TRPML1-expressing cells, Ca2+ dye fluorescence, FDSS. activation, % (no concentration beside the values). 0.12% of 410,000 active; in the data active means activation above about 50%; inconclusive means mostly about 30% to 49%
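TRPML1-DL cells, Tet-induced overnight (~16 h, 37 degrees C), loaded 45-90 min at room temperature with Ca8 no-wash calcium dye plus quencher. FDSS fluorescence: 10 s baseline, compound pin-transfer, 110 s agonist read, then EC80 54-4 (4uM final) and 110 s antagonist read.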
TRPV1 PAM: HTS Assay for Compounds that Act as Potentiators of the Vanilloid Receptor 1; Transient receptor potential cation channel subfamily V member 1 (Homo sapiens), Q8NER1; TRPV1-expressing cells, Fluo-8 calcium influx, capsaicin EC20 potentiation; potentiation, % at 8.33 µM; 0.02% of 320,000 active; in the data active means potentiation above about 80%; inconclusive means between about 30% and that limit
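Cells expressing TRPV1 were dye-loaded with Fluo-8 and read kinetically: 10 s baseline, 3 min after compound (agonist portion), then 2 min after EC20 capsaicin (allosteric enhancer portion). Calcium-bound dye fluorescence at 480/520 nm.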
A-T KAP1 phos: qHTS Assay for Identifying a Potential Treatment of Ataxia-Telangiectasia | F2112 A-T fibroblasts, KAP-1 phosphorylation AlphaLISA; neocarzinostatin DNA damage 30 min before lysis | Potency, µM (titrated, usually from 57.5 µM), most hits filed as activators | 0.19% of 320,000 active; further: nearly all actives have a fitted effect of over 45% in size
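ATM-like activity read as KAP-1 phosphorylation via AlphaLISA donor/acceptor antibody pairs after lysis and 6 hr at 25C. Cells were ATM-null patient fibroblasts (F2112, hTERT), dosed 60 min, then exposed to the DSB inducer NCS for 30 min.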
Numbers stand for hits; 0 = inactive; ? = inconclusive; - = no result given; [ ] = another dose, or the depositor's remark. Unless noted, the call rests on the fitted dose curve; in most records, active means well fitted curve in the direction sought with a large enough effect; inconclusive means small, poorly fitted or top-dose-only effect, or another doubt; inactive means no such curve, though single readings can be large; an effect the other way counts as inactive or inconclusive.

SMILES	TRPV1 agonist	TRPML1 inh	RGS4 inhibitor	TRPML1 agonist	TRPV1 PAM	A-T KAP1 phos
O=C(O)/C=C/c1cn(Cc2ccccc2Cl)nc1-c1ccccc1	0	-	0[11.4 µM]	-	0	10µM
CCOc1cc(C(=O)Oc2cc(C)[nH]c(=O)c2[N+](=O)[O-])cc(OCC)c1OCC	0	0	0	0	0	0
Cc1ccc(OCCCCN2CCc3ccccc3C2)c(C)c1	0	0	0	0	0	35.5µM
COc1cc(CNc2ccc3[nH]c(=O)[nH]c3c2)ccc1OCc1c(F)cccc1Cl	90.2	0	0	0	0	0
Cc1cc(NC(=O)/C=C/c2ccccc2)no1	0	0	0	0	0	-
COc1ccccc1-c1c(C#N)c(N)nc2c1CCc1ccccc1-2	0	0	0	0	0	22.4µM
CCOC(=O)c1c(-c2ccc(C)cc2)cn2ccccc12	?	0	0	0	0	32µM
O=C(Nc1ccncc1)C1CCN(S(=O)(=O)c2ccccc2)CC1	0	0	0	0	0	0
C=CCn1c(SCC(=O)Nc2cc(C)ccc2C)nnc1-c1cnccn1	0	0	0	0	0	0
O=C(NN=C1CCCC1)c1sc2ccccc2c1Cl	0	0	0	0	0	0
CC1CCN(C(=O)/C=C/c2ccc(C(C)(C)C)cc2)CC1	89	0	0	0	0	0
CS(=O)(=O)Nc1ccc([N+](=O)[O-])cc1Oc1ccccc1	0	0	0	0	0	0
CCCCCCC1CCC(C(=O)N2CCOCC2)CC1 (stereo unspecified)	89	0	0	0	0	0
CCOC(=O)c1ccc(N2C(=O)c3n[nH]c(C)c3C2c2ccccc2OC)cc1 (stereo unspecified)	-	0	0	0	-	-
CNC(=O)c1ccc(-c2sc3nc(N4CCOCC4)c4c(c3c2N)CC(C)(C)OC4)o1	0	0	0	0	0	4.5µM
COc1cc(Cl)c(C)cc1NC(=O)c1cnc(N2CCCCC2)c2ccccc12	-	0	0	69	-	-
CCOc1ccc(/C=C/c2nc(C#N)c(N3CCCCCC3)o2)cc1	-	0	0	0	-	-
Nc1ccc(-c2c3ccc(=O)cc-3oc3cc(O)ccc23)cc1C(=O)O	93	0	0	65	0	0
O=C(CN1CCN(CC(=O)Nc2ccccc2Cl)CC1)NCC1(N2CCOCC2)CCCCC1	0	0	0	98	0	0
O=C(Nc1cccc(Cl)c1)C1=Cc2cc(Cl)ccc2OC1	?	0	0	0	0	0
CCC(=O)Oc1oc(-c2ccccc2)nc1C=Nc1ccccc1OC	0	0	0	0	0	0
CC(C)Cn1c(O)c(/C=C2\C=NN=C2c2ccccc2)sc1=S	0	0	0	0	0	32µM
CCN(CC)c1ccc2cc(-c3nnc(-c4ccncc4)o3)c(=O)oc2c1	106.9	?	0	116.0	?	0
CC1=CC(C)(C)n2c(O)c(N=N)c3c(C)ccc1c32	0	0	0	0	0	32µM
Cc1ccc(S(=O)(=O)Nc2cc(C(F)(F)F)ccc2N2CCOCC2)cc1C	0	0	0	85	0	0
SMILES	TRPV1 agonist	TRPML1 inh	RGS4 inhibitor	TRPML1 agonist	TRPV1 PAM	A-T KAP1 phos
O=C(CN1CCCC1)NCC1(c2ccccc2)CCOCC1	0	0	0	0	0	0
C=CCN([C@H](C(=O)OC)C(C)C)S(=O)(=O)CCNCc1ccccc1	-	0	0	0	-	-
Cc1c(C(=O)N2CCC(c3nc4ccccc4s3)CC2)oc2cc(Br)ccc12	-	0	0	0	-	-
CC1=CC(C)(C)N(C(=O)CN2C(=O)c3ccccc3C2=O)c2ccc(C)cc21	0	0	0	61.4	0	0
CCN1CCc2c(sc(NC(=O)c3ccc(S(=O)(=O)N(CC)c4ccccc4)cc3)c2C(N)=O)C1	0	0	0	61	0	0
CSc1ccccc1NC(=O)c1cccs1	0	0	0	0	?	0
CSC1=NSC2=NC(=O)/C(=C/c3coc4ccc(O)cc4c3=O)C(=N)N12	0	0	?	67	0	0
C(=C\c1cccs1)/c1ccccn1	-	-	-	0	-	-
Cc1ccc(C(C)C)c(OCCCN2CCc3ccccc3C2)c1	0	-	0	-	0	?
COc1ccccc1Nc1ncnc2c1cnn2-c1cccc(C)c1	85	0	0	0	0	0
CCOC(=O)N1CCN(Cc2nnc(-c3ccccc3C)o2)CC1	0	0	0	0	0	20µM
CCCC(c1nnnn1Cc1cccs1)N1CCN(c2nc3ccccc3s2)CC1 (stereo unspecified)	0	0	0	61	?	0
Cn1c(=O)c(NC2CCCCC2)c2c3c(cccc31)C(=O)c1ccccc1-2	89.0	?	0	100.0	0	0
COc1cc2cc(C)c3nnc(SCC(=O)Nc4cc(C)on4)n3c2cc1OC	0	0	0	0	108	0
CC(C)(C)c1ccc(/C=C/C(=O)N2CCCCC2)cc1	94	0	0	0	0	0
CCOC(=O)N1CCN(CC(=O)N2c3ccccc3Sc3ccccc32)CC1	0	0	0	0	0	18µM
CC(C)Oc1ccc(NC(=O)c2ccncc2)cc1	86	0	0[11.4 µM]	0	0	0
CCN1CCN(S(=O)(=O)c2ccc(Cl)c(C(=O)Nc3cc(Cl)ccc3N3CCOCC3)c2)CC1	0	0	0	74	0	0
Cc1ccc2oc(C(=O)N3CCN(CCO)CC3)c(C)c2c1	0	0	0	0	0	0
OC(C#Cc1ccccn1)c1cccs1 (stereo unspecified)	0	0	?	0	0	14µM
COC(=O)c1c(-c2ccc(N(C)C)cc2)sc2ccc(OC)cc12	-	0	0	0	-	25µM
CCCCCC1CCC(C(=O)N2CCOCC2)CC1 (stereo unspecified)	94	0	0	0	0	0
Cc1ccc2c(C)c(C(=O)Nc3cccnc3)oc2c1	0	0	0	0	0	0
COc1ccc2c(c1)c(N=NC(N)=S)c(O)n2CC(=O)c1ccccc1	0	0	0	0	0	0.71µM
CCCCn1nnnc1C(c1ccccc1)N1CCN(Cc2c(F)cccc2Cl)CC1 (stereo unspecified)	-	-	-	57.3	-	-
